# Laboratory results taken from PubChem BioAssay (NCI).
# About 83,000 compounds went through this panel and 20% of them were active in at least one assay; those are over-represented in the sample as a whole.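 96-well plates, one dose, 48 hours. Percent growth reported; active if below 10.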 Unmarked numbers belong to inactive results. Calls of active or inactive are those of the source.
# Legend:
# Experiment in all cases: NCI-60 one-dose screen, 48 h (100 = growth as untreated, 0 = no growth, -100 = all killed)
# Details in all cases: 10 µM unless noted
# [1] = system: SR leukemia
# [2] = system: RPMI-8226 leukemia
# [3] = system: OVCAR-8 ovarian
# [4] = system: OVCAR-5 ovarian
# [5] = system: OVCAR-4 ovarian
# [6] = system: SK-OV-3 ovarian
# [7] = system: IGROV1 ovarian
# [8] = system: OVCAR-3 ovarian
# [9] = system: HS 578T breast
# [10] = system: NCI/ADR-RES ovarian
SMILES,growth [1],growth [2],growth [3],growth [4],growth [5],growth [6],growth [7],growth [8],growth [9],growth [10]
Cc1cccc(C)c1NCc1nc(-c2ccccc2)n[nH]1,102%,108%,102%,95.6%,102%,93.7%,94.6%,113%,108%,103%
CC(C)(C)n1cc(-c2ccnc(NCCCNS(=O)(=O)c3ccc(Cl)cc3)c2)c(-c2cccc(F)c2)n1,32.9%,52.3%,84.7%,77.2%,90%,91.7%,69.5%,84.2%,87.9%,73.5%
CC1(C)C=CC[C@]2(C)[C@H]3CC[C@@H]4[C@H]5[C@H](C(=O)/C=C/c6cccnc6)CC[C@]5(CO)CC[C@@]4(C)[C@]3(C)CC[C@@H]12,-26.9% (active),-18.5% (active),-11.7% (active),-74.3% (active),-14.5% (active),-46.6% (active),-54.5% (active),-94.6% (active),-42.9% (active),-32.2% (active)
Cn1cc(-c2csc(-c3cn(CCN)c4ccc(F)cc34)n2)c2cccnc21,2.79% (active),67.9%,72.1%,80.2%,54.6%,78%,39.6%,84.1%,77.9%,78.3%
N#C/C(=C\c1ccc(-c2cccc(C(F)(F)F)c2)o1)c1nc(-c2ccco2)cs1,99.6%,45.8%,99.8%,60.2%,16.8%,112%,57.5%,100%,102%,97.1%
CCSc1sc(-c2ccc(C)cc2)nc1[P+](c1ccccc1)(c1ccccc1)c1ccccc1,-17.9% (active),-33.9% (active),1.31% (active),18.3%,-4.21% (active),-23.1% (active),-8.55% (active),-12.7% (active),-3.68% (active),-5.4% (active)
O=C1C(=O)c2ccccc2C(O)=C1CCCc1ccc(C2CCCCC2)cc1,35.6%,21.1%,51.4%,61.7%,58.2%,56.6%,51.3%,18%,53.4%,42.8%
N#C/C(=C\c1ccc(-c2ccc(Br)cc2)o1)c1nc(-c2cccs2)cs1,90.4%,92.8%,106%,95.6%,96.3%,111%,88.1%,110%,108%,95%
Cc1cc(N2CCCCC2)nc(N(CCNc2ccnc3cc(Cl)ccc23)Cc2ccco2)n1,-15.8% (active),-36.5% (active),22.3%,50.2%,43.2%,77.9%,18.1%,-40% (active),51.4%,10.5%
COc1cc2nc(Cl)nc(Nc3cccc(C(=O)/C=C/c4ccc(F)cc4)c3)c2cc1OC,12.2%,-18.1% (active),67.3%,68.2%,64.9%,106%,51%,43.4%,101%,51.6%
C=C(C)[C@@H]1CC[C@]2(C(=O)OC)CC[C@]3(C)[C@H](CC[C@@H]4[C@@](C)(CC/C(N)=N/O)[C@H](C(=C)C)CC[C@]43C)[C@@H]12,69.2%,93%,102%,105%,92.1%,115%,107%,103%,93.9%,101%
Oc1ccc(CCC2CCCC(CCc3ccc(OCCF)cc3)N2)cc1 (stereo not given),67.2%,90.8%,93.3%,89.4%,82.9%,96%,96.2%,107%,97.5%,87.6%
COc1ccc(NC(=S)N/N=C/c2ccccc2SSCCC(=O)OC[C@H]2O[C@H](O)[C@H](O)[C@@H](O)[C@@H]2O)cc1,49.6%,91.7%,68.3%,100%,80.4%,73.5%,56.8%,91.3%,91.6%,59.7%
CC/C=C\C[C@H]1CC=C2C(=O)C=C[C@@H]2CC=CCCCC(=O)O[C@@H](CCCCC)CC=C2C(=O)C=C[C@@H]2CC=CCCCC(=O)O[C@@H](CCCCC)CC=C2C(=O)C=C[C@@H]2CC=CCCCC(=O)O[C@@H](CCCCC)CC=C2C(=O)C=C[C@@H]2CC=CCCCC(=O)O1,2.79% [7.9 µM] (active),0.23% [7.9 µM] (active),-21.9% [7.9 µM] (active),75.1% [7.9 µM],21.6% [7.9 µM],73.4% [7.9 µM],8.16% [7.9 µM] (active),-14% [7.9 µM] (active),41.9% [7.9 µM],92.6% [7.9 µM]
Cn1c2ccccc2c2c3c(c4c5cccnc5[nH]c4c21)C(=O)N(O)C3=O,11.4%,39.6%,45.5%,104%,71.3%,37.5%,45.1%,54.7%,110%,57.2%
CCC1C(=O)COC1=O (stereo not given),99.2%,83.9%,96.6%,108%,105%,71.4%,104%,109%,99.1%,87.9%
COc1ccc2c(c1)c(-c1nc(-c3c[nH]c4ncccc34)cs1)cn2CCN,0.217% (active),52.7%,70.5%,88.6%,57.1%,60.7%,30.4%,70.5%,62.3%,84.1%
NC1(N)C=CC2=C(C=C1)C1(N)C3=C(C=CC(N)(N)C=C3)N2C2(N)C3=C(C=CC(N)(N)C=C3)N1C1=C2C=CC(N)(N)C=C1,79.2%,18.6%,90.5%,105%,90.7%,102%,94.8%,97.8%,81.6%,82.9%
COc1cc2nc(Cl)nc(Nc3cccc(C(=O)/C=C/c4ccc(Cl)cc4)c3)c2cc1OC,10.4%,0.0429% (active),78.9%,85.5%,70.8%,89%,68.3%,48.8%,101%,65.7%
Cc1csc(Nc2nc(-c3ccc(Cl)cc3)nc(C(Cl)(Cl)Cl)n2)n1,57%,76.7%,89.9%,99%,95.5%,94.1%,102%,67%,101%,91.3%
c1ccc(-c2nc(Nc3ccc(-c4nc5ccccc5[nH]4)cc3)nc(N3CCOCC3)n2)cc1,8.94% (active),-22.6% (active),-50.4% (active),0.632% (active),-47.2% (active),-30.3% (active),-38.1% (active),-73.4% (active),-39.9% (active),-60.8% (active)
COc1cc2nc(Cl)nc(Nc3cccc(C(=O)/C=C/c4ccccc4)c3)c2cc1OC,8.85% (active),-2.13% (active),49.6%,68.9%,70.6%,81.1%,37.3%,38.2%,98.5%,49.9%
COC(=O)[C@]12CC[C@@H](C)[C@H](C)[C@@H]1C1=CC[C@@H]3[C@@]4(C)C[C@@H](O)OC[C@](C)(C=O)C4C(=O)C[C@@]3(C)[C@]1(C)CC2 (stereo not given in full),-14.3% (active),-19.3% (active),-4.45% (active),-10.5% (active),18.5%,-0.332% (active),14.7%,-12% (active),16.8%,10.9%
Cn1c(=O)c2c(nc(Br)n2CC(=O)Nc2ccc(F)cc2)n(C)c1=O,89.2%,79.1%,103%,103%,120%,102%,107%,114%,100%,102%
CCN1CCN(C(=O)[C@]23CC[C@@H](C)[C@H](C)[C@H]2C2=CC[C@@H]4[C@@]5(C)C/C(=C/c6cccc(OC)c6OC)C(=O)C(C)(C)[C@@H]5CC[C@@]4(C)[C@]2(C)CC3)CC1,5.2% (active),15.4%,50.3%,67.8%,24.5%,68.6%,60.7%,31.2%,67.6%,35.3%
